Screening results from PubChem.
aDG glyco up: alpha-DG glycosylation activation; Pro5-aDG cells, alpha-DG glycosylation AlphaScreen (IIH6); 0% Pro5, 100% B10-LARGE cell signal; activation, % at 10 µM; 360,000 tested, 0.22% active;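 active = activation of at least 8% versus controls, or a plate z-score of at least 8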;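 also: Pro5 are CHO cells carrying HIG-tagged alpha-DG that lacks glycosylation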
EBV LMP1 NFkB: reduces LMP1-driven NF-kappaB luciferase signal; inhibition, % at 12.5 µM; LMP1-induced NF-kappaB luciferase reporter cells, luminescence; 350,000 tested, 0.69% active; in the data active = inhibition above about 41%; inconclusive = no clear call, values can overlap the other calls
TWEAK-Fn14 inh: TWEAK-Fn14 signaling inhibition; TWEAK-stimulated Fn14 reporter cells, luciferase luminescence, 8 h; inhibition, % at 10 µM; 360,000 tested, 2% active; AID 1159606; in the data active = inhibition above about 50%
HSP90 refold inh: HSP90 refolding inhibition in rabbit reticulocyte lysate | inhibition, % at 5.6 µM | luciferase refolding luminescence, 3 h | 290,000 tested, 0.91% active | AID 1789;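 active = inhibition above the screen-wide mean plus 3 SD, computed separately per campaign, cut at about 16% in these data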;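 also: inhibitors lower the luminescence because luciferase stays unfolded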
LGR2 antag: Drosophila LGR2 receptor signaling inhibition; HEK293 LGR2, CRE-luciferase, bursicon-stimulated, 4 h; inhibition, % at 9.99 µM; 380,000 tested, 0.35% active; AID 720647;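 active = drop in luminescence signal, shown as inhibition above about 50% in the replicate tests, limit read from the data, passing the limit was not always enough; inconclusive = probably only some replicates passing the limit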;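 also: agonist challenge used bursicon conditioned medium at about half maximal strength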
TROY NFkB inh: inhibitors of TROY-dependent NF-kB signaling. 360,000 tested, 0.98% active. inhibition, % at 10 µM. AID 1347056. Q293 LMP1-TROYcd NF-kB luciferase reporter, 4 h;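 active = compounds whose plate-normalised and pattern-corrected inhibition of the luciferase reporter signal at the single screening dose is 50% or more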
HSP90 inh confirm: confirmation of HSP90 inhibitors | shares compounds with HSP90 refold inh | rabbit reticulocyte lysate, luciferase refolding luminescence, 3 h | inhibition, % at 5.9 µM | 2,300 tested, 64% active | AID 1846; in the data active = inhibition above about 18%
FLuc counter: counter-screen for HSP90 inhibitors: inhibitors of firefly luciferase | purified native firefly luciferase, luminescence | shares compounds with HSP90 refold inh | AID 1847 | inhibition, % at 5.9 µM | 2,300 tested, 48% active;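 active = inhibition above the mean inhibition of all tested sample wells plus 3 SD, cut at about 10% in these data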
Target sequence (P08659 whole entry, looked up): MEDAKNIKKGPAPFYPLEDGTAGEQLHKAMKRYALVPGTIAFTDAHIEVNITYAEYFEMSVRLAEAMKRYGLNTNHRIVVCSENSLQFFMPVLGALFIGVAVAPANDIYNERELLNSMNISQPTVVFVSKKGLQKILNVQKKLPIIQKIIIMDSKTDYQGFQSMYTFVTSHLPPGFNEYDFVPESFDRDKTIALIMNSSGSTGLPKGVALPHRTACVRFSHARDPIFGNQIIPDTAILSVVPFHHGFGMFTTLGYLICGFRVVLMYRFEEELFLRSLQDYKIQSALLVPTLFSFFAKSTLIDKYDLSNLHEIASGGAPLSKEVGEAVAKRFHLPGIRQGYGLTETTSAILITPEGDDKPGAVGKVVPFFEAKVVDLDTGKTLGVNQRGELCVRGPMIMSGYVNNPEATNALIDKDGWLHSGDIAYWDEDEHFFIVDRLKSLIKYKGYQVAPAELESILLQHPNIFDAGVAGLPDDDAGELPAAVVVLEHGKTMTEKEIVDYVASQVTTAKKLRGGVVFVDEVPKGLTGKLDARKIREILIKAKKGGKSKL
A number is an active result. A selection: hits, their analogues and other compounds. The true share with any hit is near 2.6%.

Results for COC(=O)CC1CC2(C(=O)OC)c3[nH]c4ccccc4c3CCN2C1=O (configuration not stated) ?
aDG glyco up: inactive; TWEAK-Fn14 inh: inactive; LGR2 antag: inactive; TROY NFkB inh: inactive

What do the screens show for `CCCC(C(=O)NCCC(C)C)N(Cc1ccccc1Cl)C(=O)c1snc(C(N)=O)c1N` (configuration not stated)?
aDG glyco up: inactive; EBV LMP1 NFkB: inactive; TWEAK-Fn14 inh: inactive; HSP90 refold inh: 17.0; LGR2 antag: inactive; TROY NFkB inh: inactive; HSP90 inh confirm: inactive; FLuc counter: inactive

How did O=C(Nc1ccc(F)cc1)N1CC(=O)N2[C@H](CO)[C@H](c3ccc(Br)cc3)[C@H]2C1 do in these assays?
LGR2 antag: inactive

Results for CO[C@@H]1CN(C)C(=O)c2cc(NC(=O)c3ccc(F)cc3)ccc2OC[C@@H](C)N(C(C)=O)C[C@@H]1C ?
LGR2 antag: inactive

What do the screens show for `O=C(N/N=C/c1cccc(O)c1)c1ccc2c(c1)OCCO2`?
aDG glyco up: inactive; EBV LMP1 NFkB: 64; TWEAK-Fn14 inh: 69; HSP90 refold inh: 48; LGR2 antag: inactive; TROY NFkB inh: inactive; HSP90 inh confirm: 59; FLuc counter: 39

How did O=C(CCn1c(=S)[nH]c2ccccc2c1=O)NCCc1ccccc1 do in these assays?
aDG glyco up: inactive; EBV LMP1 NFkB: inactive; TWEAK-Fn14 inh: inactive; HSP90 refold inh: 59; LGR2 antag: inactive; TROY NFkB inh: inactive; HSP90 inh confirm: inactive; FLuc counter: inactive

How did O=C(Nc1ccc2c(c1)OCCO2)Nc1ccc2c(c1)OCO2 do in these assays?
aDG glyco up: inactive; EBV LMP1 NFkB: inactive; TWEAK-Fn14 inh: 51; HSP90 refold inh: 19; LGR2 antag: inactive; TROY NFkB inh: inactive; HSP90 inh confirm: 41; FLuc counter: 30

What do the screens show for `CS(=O)(=O)c1ccc2nc(NC(=O)Nc3ccccc3F)sc2c1`?
aDG glyco up: inactive; EBV LMP1 NFkB: inactive; TWEAK-Fn14 inh: inactive; HSP90 refold inh: 18; LGR2 antag: inactive; TROY NFkB inh: inactive; HSP90 inh confirm: 18; FLuc counter: inactive

Results for COc1ccccc1N(Cc1ccccc1)S(=O)(=O)c1cccc(C(=O)Nc2cc(C)ccn2)c1 ?
aDG glyco up: inactive; EBV LMP1 NFkB: inactive; TWEAK-Fn14 inh: 66; HSP90 refold inh: 38; LGR2 antag: 55; TROY NFkB inh: 55; HSP90 inh confirm: 58; FLuc counter: 41

What do the screens show for `COc1ccccc1N(CC(=O)Nc1cccc(C(F)(F)F)c1)S(C)(=O)=O`?
aDG glyco up: inactive; EBV LMP1 NFkB: inactive; TWEAK-Fn14 inh: inactive; HSP90 refold inh: inactive; LGR2 antag: inactive; TROY NFkB inh: inactive

What do the screens show for `CC(=O)Oc1ccc(/C=C/c2nc3ccccc3c(=O)o2)cc1`?
aDG glyco up: inactive; EBV LMP1 NFkB: inactive; TWEAK-Fn14 inh: 79; HSP90 refold inh: 28; LGR2 antag: 59; TROY NFkB inh: 50; HSP90 inh confirm: 32; FLuc counter: inactive

What do the screens show for `CC1=NC(=O)C(N=Nc2ccccc2)N1c1ccccc1` (configuration not stated)?
aDG glyco up: inactive; EBV LMP1 NFkB: inactive; TWEAK-Fn14 inh: inactive; HSP90 refold inh: inactive; TROY NFkB inh: inactive

Results for N#C[C@H]1[C@@H](c2ccccc2C2=CCCCC2)[C@@H](CO)N1C(=O)C1CCOCC1 ?
LGR2 antag: inactive

What do the screens show for `O=c1oc(Nc2cccc(F)c2)nc2ccccc12`?
aDG glyco up: inactive; EBV LMP1 NFkB: inactive; TWEAK-Fn14 inh: inactive; HSP90 refold inh: 18; TROY NFkB inh: inactive; HSP90 inh confirm: inactive; FLuc counter: inactive

How did Cc1nn(-c2ccccc2)c(C)c1/C=N/NC(=O)c1cc(-c2cccs2)[nH]n1 do in these assays?
aDG glyco up: inactive; EBV LMP1 NFkB: inactive; TWEAK-Fn14 inh: inactive; HSP90 refold inh: inactive; TROY NFkB inh: inactive

Results for Cc1nc2c(-c3ccccc3)c(C)nn2c(N)c1-c1ccccc1 ?
aDG glyco up: inactive; EBV LMP1 NFkB: inactive; TWEAK-Fn14 inh: inactive; HSP90 refold inh: inactive; TROY NFkB inh: inactive

What do the screens show for `CC1(C)C2CCC(C2)C1(C)NC(=O)CN1CCOCC1` (configuration not stated)?
aDG glyco up: inactive; EBV LMP1 NFkB: inactive; TWEAK-Fn14 inh: inactive; HSP90 refold inh: 28; TROY NFkB inh: inactive; HSP90 inh confirm: inactive; FLuc counter: inactive

How did CCOc1ccc(OCc2cccc(C(=O)N3CCCC3)c2)cc1 do in these assays?
aDG glyco up: inactive; EBV LMP1 NFkB: 54; TWEAK-Fn14 inh: inactive; HSP90 refold inh: 21; LGR2 antag: inactive; TROY NFkB inh: inactive; HSP90 inh confirm: 30; FLuc counter: 26

Results for CCn1c2ccccc2c2cc(/C=N/O)ccc21 ?
aDG glyco up: inactive; EBV LMP1 NFkB: inactive; TWEAK-Fn14 inh: 71; HSP90 refold inh: inactive; LGR2 antag: inactive; TROY NFkB inh: inactive

How did COc1ccc2c3c([nH]c2c1)[C@H](CO)N(C(=O)CN(C)C)CC31CN(Cc2ccccc2)C1 do in these assays?
LGR2 antag: inactive

Results for CC(=O)N1[C@H](CO)[C@H](c2ccc(C3=CCCCC3)cc2)[C@@H]1CNC(=O)CC1CC1 ?
LGR2 antag: inactive

What do the screens show for `C[C@@H]1CN([C@@H](C)CO)C(=O)c2cc(-c3ccccc3F)cnc2O[C@H]1CN(C)Cc1ccccc1`?
LGR2 antag: inactive

How did Cc1ccccc1Oc1nc2c(C)cccn2c(=O)c1/C=C(\C#N)C(=O)NC1CCS(=O)(=O)C1 (configuration not stated) do in these assays?
aDG glyco up: inactive; EBV LMP1 NFkB: inactive; TWEAK-Fn14 inh: inactive; HSP90 refold inh: 17; LGR2 antag: inactive; TROY NFkB inh: inactive; HSP90 inh confirm: 26; FLuc counter: inactive

Results for COC(=O)c1nn(-c2ccc3c(c2)CCN3C(C)=O)cc1O ?
aDG glyco up: inactive; EBV LMP1 NFkB: 55; TWEAK-Fn14 inh: 103; HSP90 refold inh: 85; TROY NFkB inh: 76; HSP90 inh confirm: 88; FLuc counter: 74

Results for Cc1ccc(-c2nc(-c3ccccc3)no2)c(Cl)c1 ?
aDG glyco up: inactive; EBV LMP1 NFkB: inactive; TWEAK-Fn14 inh: 101; HSP90 refold inh: 54; LGR2 antag: 67; TROY NFkB inh: 81; HSP90 inh confirm: 90; FLuc counter: 86

What do the screens show for `CC(=O)Nc1cccc(NC(=O)c2ccc3c(c2)CCN3S(=O)(=O)c2ccccc2)c1`?
aDG glyco up: inactive; EBV LMP1 NFkB: inactive; TWEAK-Fn14 inh: inactive; HSP90 refold inh: inactive; LGR2 antag: inactive; TROY NFkB inh: inactive
